UBC13 inh: UBC13 polyubiquitin chain formation inhibitors, primary screen, biochemical, TR-FRET, uHTS | inhibition, % at 20 µM | hit rate 0.47% among 330,000 | Ubiquitin-conjugating enzyme E2 N (Homo sapiens), P61088; in the data active = inhibition above about 45%, passing the limit was not always enough
Target sequence (P61088 whole entry, looked up): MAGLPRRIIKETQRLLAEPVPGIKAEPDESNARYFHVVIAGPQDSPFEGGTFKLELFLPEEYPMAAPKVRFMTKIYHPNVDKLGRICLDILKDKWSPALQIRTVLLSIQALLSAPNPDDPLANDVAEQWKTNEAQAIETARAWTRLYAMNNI
MEKK2wt PB1 HTS: modulators of MEK5 binding to wildtype MEKK2, primary screen, biochemical, multiplex bead flow cytometry, Alexa488-MEK5; Mitogen-activated protein kinase kinase kinase 2 (Homo sapiens), Q9Y2U5; Alexa488-MEK5 binding to MEKK2 WT; actives lie on both sides; binding response (% of control), % at 10 µM; hit rate 1.1% among 290,000; in the data active = binding response below about 67% or above about 130%
Rce1 inh: yeast Rce1p protease inhibitors, primary screen, biochemical, fluorescence, cell-free homogeneous | CAAX prenyl protease 2 (Saccharomyces cerevisiae (strain ATCC 204508 / S288c)), Q03530 | yeast membranes, quenched prenylated peptide cleavage fluorescence | calls only | hit rate 0.27% among 290,000;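 active = fall in fluorescence gain of 50% or more versus controls, with final raw signal at or below 3038400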;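 also: plate controls were neutral control wells for no effect and wells lacking membranes for full effect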
Target sequence (Q03530 whole entry, looked up): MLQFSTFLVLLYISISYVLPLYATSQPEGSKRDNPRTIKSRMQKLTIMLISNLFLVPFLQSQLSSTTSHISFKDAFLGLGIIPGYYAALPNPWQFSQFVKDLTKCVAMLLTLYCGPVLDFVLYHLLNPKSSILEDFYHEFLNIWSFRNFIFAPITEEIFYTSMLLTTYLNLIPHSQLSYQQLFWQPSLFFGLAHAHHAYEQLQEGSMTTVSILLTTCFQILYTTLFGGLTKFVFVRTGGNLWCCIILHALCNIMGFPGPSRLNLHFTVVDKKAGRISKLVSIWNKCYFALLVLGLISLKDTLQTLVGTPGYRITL
MEKK3 PB1 HTS: modulators of MEKK3-MEK5 PB1 binding, primary screen, biochemical, wildtype MEKK3, multiplex bead flow cytometry, Alexa488-MEK5 | binding response (% of control), % at 10 µM | bead-based flow cytometry, Alexa488-MEK5 binding to MEKK3; actives lie on both sides; 0 = blocked by unlabeled MEK5, 100 = vehicle | Mitogen-activated protein kinase kinase kinase 3 (Homo sapiens), Q99759 | hit rate 1.4% among 290,000;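 active = binding response more than 3 SD above or below the average of its plate-row segment, actives on both sides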;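 also: Alexa488 bead fluorescence after subtracting the streptavidin-only scavenger bead signal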
MEKK2mut PB1 HTS: MEK5 binding signal on mutant MEKK2 PB1, primary screen, biochemical, multiplex bead flow cytometry, Alexa488-MEK5; hit rate 0.35% among 290,000; Alexa488-MEK5 binding to MEKK2 mutant; percent response, % at 10 µM; AID 1530, 2009; in the data active = percent response above about 24%, passing the limit was not always enough
MEKK2wt confirm: modulators of MEK5 binding to wildtype MEKK2, confirmation, biochemical, single concentration, multiplex bead flow cytometry; shares compounds with MEKK3 PB1 HTS; Alexa488-MEK5 binding to MEKK2 WT; actives lie on both sides; binding response (% of control), % at 10 µM; hit rate 2.4% among 5,900; in the data active = binding response below about 16% or above about 210%; inactive = in between
MEKK2mut confirm: mutant MEKK2 PB1-MEK5 binding signal retest – biochemical, single concentration, multiplex bead flow cytometry, confirmation. hit rate 2% among 5,900. Alexa488-MEK5 binding to MEKK2 mutant. shares compounds with MEKK3 PB1 HTS. percent response, % at 10 µM; in the data active = percent response mostly above about 71%, no sharp cut-off; inactive = mostly below about 38%;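 also: higher means compound restores mutant binding toward wildtype level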
MEKK3-MEK5 inh: MEKK3 wild-type PB1 binding to MEK5, inhibitors, confirmation, biochemical, bead multiplex flow cytometry, single concentration, wildtype; shares compounds with MEKK3 PB1 HTS; Alexa488-MEK5 binding to MEKK3; stronger effect = lower value; binding response (% of control), % at 10 µM; hit rate 1.8% among 5,900; AID 1894, 2009;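 active = binding response below 72% of control, or above a set upper limit, though filed actives all read lower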;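 also: 100% = DMSO only wells and 0% = binding blocked by excess unlabeled MEK5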
* hit, by the source's call; [ ] = dose if it differs, or a comment. In the library only some 2.5% were active in any assay of this set; here they are far more common.

Screening CC(=O)Nc1sc(/C(C#N)=C\c2cccc(Cl)c2)nc1-c1ccc(C)cc1 returned MEKK2wt PB1 HTS 13.0*[inhibitor], Rce1 inh inactive, MEKK3 PB1 HTS 107.0, MEKK2mut PB1 HTS 26.0, MEKK2wt confirm 99.0, MEKK2mut confirm -4.0 and MEKK3-MEK5 inh 106.0.
For CCNC(=O)NC(=O)C(C)OC(=O)CCS(=O)(=O)c1ccc(C)cc1 (stereo unspecified) the results were UBC13 inh 21.3, MEKK2wt PB1 HTS 94.0, MEKK3 PB1 HTS 97.0 and MEKK2mut PB1 HTS -13.0.
For CCc1ccccc1N(C(=O)c1ccco1)C(C(=O)NC1CCCC1)c1cccnc1 (stereo unspecified) the results were UBC13 inh -8.8, MEKK2wt PB1 HTS 101.0, MEKK3 PB1 HTS 101.0 and MEKK2mut PB1 HTS -2.0.
O=C(CCCNc1ccccc1)N/N=C/c1cccs1 was read as UBC13 inh 2.6, MEKK2wt PB1 HTS 79.0, Rce1 inh inactive, MEKK3 PB1 HTS 89.0 and MEKK2mut PB1 HTS -14.0.
`CC(=O)c1c(C)[nH]c(C(=O)OCC(=O)Nc2ccc(Cl)c(S(=O)(=O)N(C)C)c2)c1C` gave UBC13 inh 5.5, MEKK2wt PB1 HTS 43.0*[inhibitor], MEKK3 PB1 HTS 38.0*[inhibitor], MEKK2mut PB1 HTS -32.0, MEKK2wt confirm 106.0, MEKK2mut confirm 10.0 and MEKK3-MEK5 inh 108.0.
`CCN1CCc2nc(NC(=O)Cc3ccc4c(c3)OCCO4)sc2C1` gave UBC13 inh 16.7, MEKK2wt PB1 HTS 140.0*, Rce1 inh inactive, MEKK3 PB1 HTS 98.0, MEKK2mut PB1 HTS 9.0, MEKK2wt confirm 163.0, MEKK2mut confirm 46.0 and MEKK3-MEK5 inh 111.0.
CNCCCN1c2ccccc2CCc2ccccc21 was read as UBC13 inh 23.5, MEKK2wt PB1 HTS 101.0, Rce1 inh inactive, MEKK3 PB1 HTS 98.0 and MEKK2mut PB1 HTS -2.0.
CCOc1cccc(CN2CCC(n3nccc3NC(=O)C3CC3)CC2)c1O was read as UBC13 inh 2.3, MEKK2wt PB1 HTS 109.0, MEKK3 PB1 HTS 103.0 and MEKK2mut PB1 HTS 8.0.
Screening CCOC(=O)N1CCN(S(=O)(=O)c2ccc(C(=O)N(CCN(CC)CC)c3nc4ccc(C)cc4s3)cc2)CC1 returned UBC13 inh 3.8, MEKK2wt PB1 HTS 130.0, Rce1 inh inactive, MEKK3 PB1 HTS 107.0 and MEKK2mut PB1 HTS 20.0.
`CCc1c(C)nn(C(=O)/C(C#N)=C\N(C)C)c1C` gave UBC13 inh 4.9, MEKK2wt PB1 HTS 98.0, Rce1 inh inactive, MEKK3 PB1 HTS 100.0 and MEKK2mut PB1 HTS -2.0.
`COC(=O)/C=C/c1oc2ccccc2c1C` gave UBC13 inh -4.5, MEKK2wt PB1 HTS 92.0, Rce1 inh inactive, MEKK3 PB1 HTS 82.0 and MEKK2mut PB1 HTS -6.0.
Screening Cc1ccc(C(=O)c2cc([N+](=O)[O-])ccc2N2CCCCC2)cc1C returned UBC13 inh -11.5, MEKK2wt PB1 HTS 104.0, Rce1 inh inactive, MEKK3 PB1 HTS 113.0 and MEKK2mut PB1 HTS -1.0.
`Cn1c(=O)c(NC2CCCCC2)c2c3c(cccc31)C(=O)c1ccccc1-2` gave UBC13 inh -43.1, MEKK2wt PB1 HTS 37.0*[inhibitor], MEKK3 PB1 HTS 59.0, MEKK2mut PB1 HTS -20.0, MEKK2wt confirm 62.0, MEKK2mut confirm -15.0 and MEKK3-MEK5 inh 93.0.
`CC1CN(CCCCOc2ccc(Cl)c3ccccc23)CC(C)O1` (stereo unspecified) gave UBC13 inh 10.1, MEKK2wt PB1 HTS 162.0*, MEKK3 PB1 HTS 113.0, MEKK2mut PB1 HTS 10.0, MEKK2wt confirm 150.0, MEKK2mut confirm 22.0 and MEKK3-MEK5 inh 105.0.
For COc1ccc(NC(=O)c2cnc(SC)nc2)cc1 the results were UBC13 inh -2.4, MEKK2wt PB1 HTS 103.0, Rce1 inh inactive, MEKK3 PB1 HTS 102.0 and MEKK2mut PB1 HTS 11.0.
For Cc1cc(C(=O)OC(C(=O)Nc2cccc(C(F)(F)F)c2)c2ccccc2)c(C)o1 (stereo unspecified) the results were UBC13 inh -4.6, MEKK2wt PB1 HTS 107.0, Rce1 inh inactive, MEKK3 PB1 HTS 145.0*, MEKK2mut PB1 HTS 3.0, MEKK2wt confirm 103.0, MEKK2mut confirm 2.0 and MEKK3-MEK5 inh 101.0.
Screening Cc1ccc(C)c(NCC(O)c2ccccc2)c1 (stereo unspecified) returned UBC13 inh 2.7, MEKK2wt PB1 HTS 107.0, Rce1 inh inactive, MEKK3 PB1 HTS 108.0 and MEKK2mut PB1 HTS 0.0.
`NC(=O)c1nnsc1Sc1c(C(N)=O)nnn1-c1cccc(N)c1` gave UBC13 inh -5.7, MEKK2wt PB1 HTS 99.0, Rce1 inh inactive, MEKK3 PB1 HTS 106.0 and MEKK2mut PB1 HTS -1.0.
Screening Cc1cccc(NC(=O)Cn2c([N+](=O)[O-])cnc2C)c1C returned UBC13 inh 4.5, MEKK2wt PB1 HTS 112.0, Rce1 inh inactive, MEKK3 PB1 HTS 136.0*, MEKK2mut PB1 HTS 1.0, MEKK2wt confirm 104.0, MEKK2mut confirm 0.0 and MEKK3-MEK5 inh 104.0.
`COc1ccc(/C=C/c2nc3ccccc3n2Cc2ccccc2OC)cc1` gave UBC13 inh 11.6, MEKK2wt PB1 HTS 105.0, Rce1 inh inconclusive, MEKK3 PB1 HTS 151.0*, MEKK2mut PB1 HTS 5.0, MEKK2wt confirm 111.0, MEKK2mut confirm 3.0 and MEKK3-MEK5 inh 107.0.
`O=C(CSc1ncn[nH]1)c1ccc2c(c1)OCO2` gave UBC13 inh -3.0, MEKK2wt PB1 HTS 104.0, Rce1 inh inactive, MEKK3 PB1 HTS 102.0 and MEKK2mut PB1 HTS 7.0.
CC(=O)N/C(=C\c1ccccc1)C(=O)OCc1cc(C)ccc1C was read as UBC13 inh -12.5, MEKK2wt PB1 HTS 100.0, Rce1 inh inactive, MEKK3 PB1 HTS 100.0 and MEKK2mut PB1 HTS -2.0.
`COc1ccccc1CN1CCC(n2nccc2NC(=O)CCCc2ccccc2)CC1` gave UBC13 inh 9.6, MEKK2wt PB1 HTS 142.0*, Rce1 inh inactive, MEKK3 PB1 HTS 103.0, MEKK2mut PB1 HTS 19.0, MEKK2wt confirm 162.0, MEKK2mut confirm 54.0 and MEKK3-MEK5 inh 113.0.
